# Results taken from PubChem BioAssay AID1159580 (chemical genetic matrix, 2015).
# “And” between values parts separate entries of the source, which are not always exact repeats. Equal values may be shown once. Screen size: about 5,500 compounds; about 2,000 (36%) were called active. Not shown: some 18% with an inconclusive outcome. Cut-off read from the data, not from the text of the source: active = normalized growth mostly below about 0.91 (no sharp cut-off); inconclusive = no clear call, values can overlap the other calls; inactive = mostly above about 0.92. Some of the results follow. A structure can be active in one record and inactive in another.
# Assay: chemical genetic growth profiling, strain panel (AID 1159580);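 note: tested at 20 µM; growth read once vehicle control cultures reached saturation at 30 °C; 1 = growth at the plate median or of vehicle wells; lower values mean less growth of the strain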
# Conditions: growth OD
compound,measurement,setting,value
COc1ccccc1N1CCNCC1,normalized growth,"S. cerevisiae deletion strains, locus YAL013W, strain DEP1, stronger effect = lower value",1.01 (inactive) and 0.975 (inactive)
same,normalized growth,"S. cerevisiae deletion strains, locus YAL040C, strain CLN3, stronger effect = lower value",0.965 (inactive)
same,normalized growth,"S. cerevisiae deletion strains, locus YBR021W, strain FUR4, stronger effect = lower value",1.01 (inactive)
same,normalized growth,"S. cerevisiae deletion strains, locus YBR229C, strain ROT2, stronger effect = lower value",1.01 (inactive)
same,normalized growth,"S. cerevisiae deletion strains, locus YCL029C, strain bik1, stronger effect = lower value",1.03 (inactive)
same,normalized growth,"S. cerevisiae deletion strains, locus YCL061C, strain MRC1 (second series), stronger effect = lower value",0.993 (inactive)
same,normalized growth,"S. cerevisiae deletion strains, locus YDL035C, strain GPR1, stronger effect = lower value",1.01 (inactive)
same,normalized growth,"S. cerevisiae deletion strains, locus YDL074C, strain BRE1, stronger effect = lower value",1.01 (inactive)
same,normalized growth,"S. cerevisiae deletion strains, locus YDL101C, strain DUN1, stronger effect = lower value",1 (inactive)
same,normalized growth,"S. cerevisiae deletion strains, locus YDL134C, strain PPH21, stronger effect = lower value",1.01 (inactive)
same,normalized growth,"S. cerevisiae deletion strains, locus YDL185W, strain tfp1, stronger effect = lower value",1.03 (inactive)
same,normalized growth,"S. cerevisiae deletion strains, locus YDL192W, strain arf1, stronger effect = lower value",1.03 (inactive)
same,normalized growth,"S. cerevisiae deletion strains, locus YDR101C, strain arx1, stronger effect = lower value",1.02 (inactive)
same,normalized growth,"S. cerevisiae deletion strains, locus YDR150W, strain NUM1, stronger effect = lower value",1 (inactive) and 0.996 (inactive)
same,normalized growth,"S. cerevisiae deletion strains, locus YDR162C, strain NBP2, stronger effect = lower value",1.01 (inactive)
same,normalized growth,"S. cerevisiae deletion strains, locus YDR318W, strain mcm21, stronger effect = lower value",1.03 (inactive)
same,normalized growth,"S. cerevisiae deletion strains, locus YDR363W, strain ESC2, stronger effect = lower value",0.962 (inactive)
same,normalized growth,"S. cerevisiae deletion strains, locus YDR388W, stronger effect = lower value",1.03 (inactive)
same,normalized growth,"S. cerevisiae deletion strains, locus YDR502C, strain sam2, stronger effect = lower value",1.02 (inactive)
same,normalized growth,"S. cerevisiae deletion strains, locus YEL061C, strain CIN8, stronger effect = lower value",1.01 (inactive)
same,normalized growth,"S. cerevisiae deletion strains, locus YER002W, strain NOP16, stronger effect = lower value",0.99 (inactive)
same,normalized growth,"S. cerevisiae deletion strains, locus YER110C, stronger effect = lower value",1.03 (inactive)
same,normalized growth,"S. cerevisiae deletion strains, locus YER155C, strain BEM2, stronger effect = lower value",1.01 (inactive)
same,normalized growth,"S. cerevisiae deletion strains, locus YER167W, strain BCK2, stronger effect = lower value",1.03 (inactive)
same,normalized growth,"S. cerevisiae deletion strains, locus YGL078C, strain dbp3, stronger effect = lower value",1.02 (inactive)
same,normalized growth,"S. cerevisiae deletion strains, locus YGL086W, strain mad1, stronger effect = lower value",1.02 (inactive)
same,normalized growth,"S. cerevisiae deletion strains, locus YGL248W, strain PDE1, stronger effect = lower value",1.01 (inactive)
same,normalized growth,"S. cerevisiae deletion strains, locus YGR078C, strain PAC10, stronger effect = lower value",1 (inactive)
same,normalized growth,"S. cerevisiae deletion strains, locus YGR135W, strain pre9, stronger effect = lower value",1.02 (inactive)
same,normalized growth,"S. cerevisiae deletion strains, locus YGR229C, strain SMI1, stronger effect = lower value",0.999 (inactive)
same,normalized growth,"S. cerevisiae deletion strains, locus YGR252W, strain gcn5, stronger effect = lower value",1.05 (inactive)
same,normalized growth,"S. cerevisiae deletion strains, locus YHR030C, strain SLT2, stronger effect = lower value",0.999 (inactive)
same,normalized growth,"S. cerevisiae deletion strains, locus YHR079C, strain IRE1 (second series), stronger effect = lower value",1.03 (inactive)
same,normalized growth,"S. cerevisiae deletion strains, locus YHR094C, strain hxt1, stronger effect = lower value",1.03 (inactive)
same,normalized growth,"S. cerevisiae deletion strains, locus YHR129C, strain ARP1, stronger effect = lower value",1 (inactive)
same,normalized growth,"S. cerevisiae deletion strains, locus YHR200W, strain rpn10, stronger effect = lower value",1.03 (inactive)
same,normalized growth,"S. cerevisiae deletion strains, locus YIL066C, strain RNR3, stronger effect = lower value",1.01 (inactive)
same,normalized growth,"S. cerevisiae deletion strains, locus YIL073C, strain SPO22, stronger effect = lower value",1.12 (inactive)
same,normalized growth,"S. cerevisiae deletion strains, locus YIL125W, strain kgd1, stronger effect = lower value",1.02 (inactive)
same,normalized growth,"S. cerevisiae deletion strains, locus YIR030C, strain dcg1, stronger effect = lower value",1.04 (inactive)
same,normalized growth,"S. cerevisiae deletion strains, locus YJL095W, strain BCK1, stronger effect = lower value",1 (inactive)
same,normalized growth,"S. cerevisiae deletion strains, locus YJL134W, strain LCB3, stronger effect = lower value",0.999 (inactive)
same,normalized growth,"S. cerevisiae deletion strains, locus YJL168C, strain set2, stronger effect = lower value",1.04 (inactive)
same,normalized growth,"S. cerevisiae deletion strains, locus YJL187C, strain SWE1 (second series), stronger effect = lower value",1.01 (inactive)
same,normalized growth,"S. cerevisiae deletion strains, locus YJR043C, strain POL32, stronger effect = lower value",1.01 (inactive)
same,normalized growth,"S. cerevisiae deletion strains, locus YJR075W, strain HOC1, stronger effect = lower value",0.969 (inactive) and 0.984 (inactive)
same,normalized growth,"S. cerevisiae deletion strains, locus YKL009W, strain mrt4, stronger effect = lower value",0.986 (inactive)
same,normalized growth,"S. cerevisiae deletion strains, locus YKL068W, stronger effect = lower value",1.01 (inactive)
same,normalized growth,"S. cerevisiae deletion strains, locus YKL085W, strain MDH1 (second series), stronger effect = lower value",1.04 (inactive)
same,normalized growth,"S. cerevisiae deletion strains, locus YKL085W, strain MDH1, stronger effect = lower value",1.04 (inactive)
same,normalized growth,"S. cerevisiae deletion strains, locus YKL190W, strain CNB1, stronger effect = lower value",0.994 (inactive)
same,normalized growth,"S. cerevisiae deletion strains, locus YKR001C, strain vps1, stronger effect = lower value",1.04 (inactive)
same,normalized growth,"S. cerevisiae deletion strains, locus YLR039C, strain RIC1, stronger effect = lower value",1.05 (inactive)
same,normalized growth,"S. cerevisiae deletion strains, locus YLR058C, strain SHM2, stronger effect = lower value",1.01 (inactive)
same,normalized growth,"S. cerevisiae deletion strains, locus YLR102C, strain apc9, stronger effect = lower value",1.04 (inactive)
same,normalized growth,"S. cerevisiae deletion strains, locus YLR262C, strain YPT6, stronger effect = lower value",1.06 (inactive)
same,normalized growth,"S. cerevisiae deletion strains, locus YLR268W, strain sec22, stronger effect = lower value",1.02 (inactive)
same,normalized growth,"S. cerevisiae deletion strains, locus YLR330W, strain CHS5, stronger effect = lower value",1 (inactive)
same,normalized growth,"S. cerevisiae deletion strains, locus YLR342W, strain FKS1 (second series), stronger effect = lower value",1.01 (inactive)
same,normalized growth,"S. cerevisiae deletion strains, locus YLR371W, strain rom2, stronger effect = lower value",1.03 (inactive)
same,normalized growth,"S. cerevisiae deletion strains, locus YLR418C, strain cdc73, stronger effect = lower value",1.04 (inactive)
same,normalized growth,"S. cerevisiae deletion strains, locus YML016C, strain PPZ1, stronger effect = lower value",1.01 (inactive)
same,normalized growth,"S. cerevisiae deletion strains, locus YML032C, strain rad52, stronger effect = lower value",1.03 (inactive)
same,normalized growth,"S. cerevisiae deletion strains, locus YML124C, strain tub3, stronger effect = lower value",1.02 (inactive)
same,normalized growth,"S. cerevisiae deletion strains, locus YMR078C, strain ctf18, stronger effect = lower value",1.04 (inactive)
same,normalized growth,"S. cerevisiae deletion strains, locus YMR223W, strain ubp8, stronger effect = lower value",1.03 (inactive)
same,normalized growth,"S. cerevisiae deletion strains, locus YMR263W, strain SAP30, stronger effect = lower value",0.997 (inactive) and 0.985 (inactive)
same,normalized growth,"S. cerevisiae deletion strains, locus YMR307W, strain GAS1, stronger effect = lower value",0.992 (inactive) and 1 (inactive)
same,normalized growth,"S. cerevisiae deletion strains, locus YNL067W, strain RPL9B, stronger effect = lower value",1 (inactive)
same,normalized growth,"S. cerevisiae deletion strains, locus YNL128W, strain TEP1, stronger effect = lower value",1.01 (inactive)
same,normalized growth,"S. cerevisiae deletion strains, locus YNL153C, strain GIM3, stronger effect = lower value",0.987 (inactive) and 1.27 [resistant] (active)
same,normalized growth,"S. cerevisiae deletion strains, locus YNL175C, strain NOP13, stronger effect = lower value",0.992 (inactive)
same,normalized growth,"S. cerevisiae deletion strains, locus YNL197C, strain WHI3, stronger effect = lower value",1.02 (inactive)
same,normalized growth,"S. cerevisiae deletion strains, locus YNL224C, strain SQS1, stronger effect = lower value",0.994 (inactive)
same,normalized growth,"S. cerevisiae deletion strains, locus YNL233W, strain BNI4, stronger effect = lower value",1.02 (inactive)
same,normalized growth,"S. cerevisiae deletion strains, locus YNL250W, strain rad50, stronger effect = lower value",1.05 (inactive)
same,normalized growth,"S. cerevisiae deletion strains, locus YNL271C, strain bni1, stronger effect = lower value",1.04 (inactive)
same,normalized growth,"S. cerevisiae deletion strains, locus YNL298W, strain CLA4, stronger effect = lower value",1.05 (inactive)
same,normalized growth,"S. cerevisiae deletion strains, locus YNL307C, strain MCK1, stronger effect = lower value",1.05 (inactive)
same,normalized growth,"S. cerevisiae deletion strains, locus YNL322C, strain KRE1, stronger effect = lower value",1.01 (inactive) and 0.972 (inactive)
same,normalized growth,"S. cerevisiae deletion strains, locus YNR052C, strain pop2, stronger effect = lower value",1.03 (inactive)
same,normalized growth,"S. cerevisiae deletion strains, locus YOL006C, strain TOP1, stronger effect = lower value",0.997 (inactive)
same,normalized growth,"S. cerevisiae deletion strains, locus YOL012C, strain htz1",0.807 (inactive)
same,normalized growth,"S. cerevisiae deletion strains, locus YOL147C, strain pex11, stronger effect = lower value",1.02 (inactive)
same,normalized growth,"S. cerevisiae deletion strains, locus YOR061W, strain CKA2, stronger effect = lower value",1.01 (inactive)
same,normalized growth,"S. cerevisiae deletion strains, locus YOR069W, strain VPS5, stronger effect = lower value",0.997 (inactive)
same,normalized growth,"S. cerevisiae deletion strains, locus YOR083W, strain WHI5 (second series), stronger effect = lower value",1 (inactive)
same,normalized growth,"S. cerevisiae deletion strains, locus YOR136W, strain idh2, stronger effect = lower value",1.03 (inactive)
same,normalized growth,"S. cerevisiae deletion strains, locus YOR144C, strain elg1, stronger effect = lower value",1.03 (inactive)
same,normalized growth,"S. cerevisiae deletion strains, locus YOR184W, strain ser1, stronger effect = lower value",1.05 (inactive)
same,normalized growth,"S. cerevisiae deletion strains, locus YOR316C, strain cot1, stronger effect = lower value",1.03 (inactive)
same,normalized growth,"S. cerevisiae deletion strains, locus YPL055C, strain LGE1, stronger effect = lower value",1.03 (inactive) and 0.983 (inactive)
same,normalized growth,"S. cerevisiae deletion strains, locus YPL241C, strain CIN2, stronger effect = lower value",1.01 (inactive)
same,normalized growth,"S. cerevisiae deletion strains, locus YPR119W, strain clb2, stronger effect = lower value",1.02 (inactive)
same,normalized growth,"S. cerevisiae deletion strains, locus YPR141C, strain kar3, stronger effect = lower value",1.03 (inactive)
same,normalized growth,"S. cerevisiae deletion strains, locus YPR163C, strain tif3, stronger effect = lower value",1.03 (inactive)
same,normalized growth,"S. cerevisiae deletion strains, locus YPR167C, strain met16, stronger effect = lower value",1.03 (inactive)
same,normalized growth,"S. cerevisiae deletion strains, strain wtn01, stronger effect = lower value",1.01 (inactive)
same,normalized growth,"S. cerevisiae strains, strain wild type, stronger effect = lower value",1.01 (inactive)
